# Laboratory results reported in PubChem BioAssay (NCATS).
# “And” between values parts separate entries of the source, which are not always exact repeats. Equal entries are not always repeated. Values without a mark were called inactive. For some of these results: Entries with a potency or affinity are not part of this list. The source made the active and inactive calls.
# Conditions: Ebola virus entry assay, green fluorescence channel
# Wherever efficacy is given: 0% is about no effect.
row,Compound,efficacy
1,CCN(CC)CCOC(=O)C(O)(c1ccccc1)c1ccccc1,-15.5%
2,N#CC(C#N)=Cc1ccc(O)c(O)c1,-17.1%
3,CCCN1CCC[C@@H]2Cc3[nH]ncc3C[C@H]21,-15.1%
4,CC1(CN2CCC(n3c(=O)[nH]c4ccccc43)CC2)OCc2ccccc2-n2cccc21 (configuration not stated),64.1%
5,NCCc1cc(O)c(O)cc1O,-42%
6,CCCCc1nc(Cl)c(CO)n1Cc1ccc(-c2ccccc2-c2nn[nH]n2)cc1,-25.2%
7,Cc1ccc2c(c1)C1CN(C)CCC1N2 (configuration not stated),62.7%
8,CC(C)Oc1ccc2c(=O)c(-c3ccccc3)coc2c1,27.1% and 23.5%
9,CC[C@@]1(c2ccccc2)NC(=O)N(C)C1=O,-26.5%
10,CCCCCCCCCCCCCCCC[N+](C)(C)CC,-76.8%
11,CC(C)(C)NC(=O)[C@H]1CC[C@H]2[C@@H]3CC[C@H]4NC(=O)C=C[C@]4(C)[C@H]3CC[C@]12C,71.8%
12,OCCN1CCN(CCCN2c3ccccc3Sc3ccc(C(F)(F)F)cc32)CC1,-98.3%
13,C[C@@H](O)[C@H]1C(=O)N2C(C(=O)O)=C(S[C@@H]3CN[C@H](CNS(N)(=O)=O)C3)[C@H](C)[C@H]12,41.5%
14,CC[N+]1(C)CCCC(OC(=O)C(O)(c2ccccc2)c2ccccc2)C1 (configuration not stated),26%
15,O=C1CCC(N2C(=O)c3ccccc3C2=O)C(=O)N1 (configuration not stated),-16.4%
16,CC(CCc1ccccc1)NC(C)C(O)c1ccc(O)cc1 (configuration not stated),36.4%
17,NC(=Nc1ccccc1)Nc1ccccc1,-28.5%
18,CCN1/C(=C/C=C/c2sc3ccccc3[n+]2CC)Sc2ccccc21,26.7%
19,O=C(c1ccccc1)c1ccc2n1CCC2C(=O)O (configuration not stated),22%

row,Compound,efficacy
1,Cc1ccc(-n2nc(C(C)(C)C)cc2NC(=O)Nc2ccc(OCCN3CCOCC3)c3ccccc23)cc1,134%
2,CC1=NS(=O)(=O)c2cc(Cl)ccc2N1,-18.7%
3,CN[C@H]1CC[C@@H](c2ccc(Cl)c(Cl)c2)c2ccccc21,-213%
4,CC(=O)[C@H]1CC[C@H]2[C@@H]3CC[C@H]4C[C@](C)(O)CC[C@]4(C)[C@H]3CC[C@]12C,28.4%
5,CC(=O)O[C@]1(C(C)=O)CC[C@H]2[C@@H]3C=C(Cl)C4=CC(=O)[C@@H]5C[C@@H]5[C@]4(C)[C@H]3CC[C@@]21C,67.4%
6,Clc1cccc(N2CCNCC2)c1,26.6%
7,Cc1ccc(S(=O)(=O)NC(=O)NN2CCCCCC2)cc1,-42.6%
8,COc1cc2nc(N3CCN(C(=O)C4COc5ccccc5O4)CC3)nc(N)c2cc1OC (configuration not stated),97.9%
9,COC(=O)C1=C(C)NC(C)=C(C(=O)OC(C)C)C1c1cccc2nonc12 (configuration not stated),-20.5%
10,O=C(NCCN1CCOCC1)c1ccc(Cl)cc1,-15.2%
11,CC[C@H](C)C(=O)O[C@H]1C[C@@H](C)C=C2C=C[C@H](C)[C@H](CC[C@@H]3C[C@@H](O)CC(=O)O3)[C@H]21,16.1%
12,COc1ccc(OC)c(C(O)CNC(=O)CN)c1 (configuration not stated),13.6%
13,O=C(O)c1ccc2[nH]cc(CCCCN3CC=C(c4ccccc4)CC3)c2c1,28%
14,CNC(=O)c1cc(Oc2ccc(NC(=O)Nc3ccc(Cl)c(C(F)(F)F)c3)cc2)ccn1,20.4%
15,C[C@@H]1C[C@H]2[C@@H]3CCC4=CC(=O)C=C[C@]4(C)[C@@]3(F)[C@@H](O)C[C@]2(C)[C@@]1(O)C(=O)CO,-13.7%
16,O=C1NCN(c2ccccc2)C12CCN(CC1COc3ccccc3O1)CC2 (configuration not stated),-42.1%
17,CC#C[C@]1(O)CC[C@H]2[C@@H]3CCC4=CC(=O)CCC4=C3[C@@H](c3ccc(N(C)C)cc3)C[C@@]21C,23.8%
18,CC(C)NCC(O)c1ccccc1Cl (configuration not stated),16.7%
19,C[C@@H]1CC(=O)NN=C1c1ccc(NN=C(C#N)C#N)cc1,-24% and 20%

# Conditions: Ebola virus entry assay, blue channel fluorescence
row,Compound,outcome
1,CC[C@@]1(c2ccccc2)NC(=O)N(C)C1=O,inactive
2,CC(C)(C)NC(=O)[C@H]1CC[C@H]2[C@@H]3CC[C@H]4NC(=O)C=C[C@]4(C)[C@H]3CC[C@]12C,inactive
3,OCCN1CCN(CCCN2c3ccccc3Sc3ccc(C(F)(F)F)cc32)CC1,inactive
4,C[C@@H](O)[C@H]1C(=O)N2C(C(=O)O)=C(S[C@@H]3CN[C@H](CNS(N)(=O)=O)C3)[C@H](C)[C@H]12,inactive
5,O=C(c1ccccc1)c1ccc2n1CCC2C(=O)O (configuration not stated),inactive
6,CC1=NS(=O)(=O)c2cc(Cl)ccc2N1,inactive
7,CC(=O)O[C@]1(C(C)=O)CC[C@H]2[C@@H]3C=C(Cl)C4=CC(=O)[C@@H]5C[C@@H]5[C@]4(C)[C@H]3CC[C@@]21C,inactive
8,COc1cc2nc(N3CCN(C(=O)C4COc5ccccc5O4)CC3)nc(N)c2cc1OC (configuration not stated),inactive
9,O=C(NCCN1CCOCC1)c1ccc(Cl)cc1,inactive
10,CC[C@H](C)C(=O)O[C@H]1C[C@@H](C)C=C2C=C[C@H](C)[C@H](CC[C@@H]3C[C@@H](O)CC(=O)O3)[C@H]21,inactive
11,COc1ccc(OC)c(C(O)CNC(=O)CN)c1 (configuration not stated),inactive
12,CNC(=O)c1cc(Oc2ccc(NC(=O)Nc3ccc(Cl)c(C(F)(F)F)c3)cc2)ccn1,inactive
13,C[C@@H]1C[C@H]2[C@@H]3CCC4=CC(=O)C=C[C@]4(C)[C@@]3(F)[C@@H](O)C[C@]2(C)[C@@]1(O)C(=O)CO,inactive
14,CC#C[C@]1(O)CC[C@H]2[C@@H]3CCC4=CC(=O)CCC4=C3[C@@H](c3ccc(N(C)C)cc3)C[C@@]21C,inactive
